Assay results reported in PubChem BioAssay (NCATS).
Records with an inconclusive call do not appear. Unmarked numbers belong to inactive results. The source made the active and inactive calls. Calls come from the whole dose curve; as a rule, active = well fitted cell-killing curve with a large enough effect; inconclusive = small, poorly fitted or top-dose-only effect, or effect the other way; inactive = no such curve, though single readings can be large or run the other way.

Assay: Quantitative highthroughput screen to assess conditional lethalithy of NOMO1 cells grown in Human Plasma-Like Medium with dialyzed fetal bovine serum (HPLM+ds) (AID 1963878); note: nearly all actives have a fitted effect of over 35% in size
Conditions: NOMO1 AML cells in HPLM+ds, CellTiter-Glo viability, 48 h; series mostly up to 45.8 µM; viability: at the top concentration
From the text: Assay Provider: Jason Cantor Ph.D.
Department of Biochemistry
University of Wisconsin-Madison, Madison, WI, USA
Chemical screening studies have identified drug sensitivities across hundreds of cancer cell lines but most putative therapeutics fail to translate. Discovery and development of drug candidates in models that more accurately reflect nutrient levels in human blood is a major challenge. Here we performed high-throughput screens in conventional versus Human Plasma-Like Medium (HPLM) to identify compounds that were "missed" when screening using the artificial culture condition. Sets of conditional anticancer compounds spanned phases of clinical development and included non-oncology drugs were assessed. […] We also traced conditional phenotypes for several chemotherapeutics to availability of HPLM-specific metabolites and confirmed others for compounds whose reported targets are encoded by nonessential genes. Our findings establish generalizable strategies for exploiting conditional lethality in HPLM to reveal therapeutic candidates and mechanisms of action in cancer cells.
Described herein are the results of each viability screens against three cell lines: NOMO1 (an acute myeloid leukemia cell line); P12-Ichikawa (a T-cell acute lymphoblastic leukemia); and SEM (a B-cell ALL). Each assay was screened using 3 different cell culture media: homemade human plasma-Like medium with 10% dialyzed fetal bovine serum (HPLM+ds); RPMI1640 with 10% untreated FBS and 5mM glucose (RPMI+s); and RPMI1640 with 10% dialyzed fetal bovine serum and 5 mM glucose (RPMI+ds).
PROTOCOL TABLE (as described by Inglese J, Shamu CE and Guy RK. 2007)
SEQUENCE No. (e.g., 1, 2, 3, etc.); […] (e.g., Cells, Incubation, Reagent, etc.); VALUE and DESCRIPTION.
1; Cells; 5 uL; white, solid bottom 1536-well Greiner assay plate.
2; Compounds; 23 nL; Kalypsis pin tool (Wako USA) equipped with a 1536-well pin head to transfer to the assay plates.
3; Incubation; 48 hours; 37C incubation.
4; Reagent; 3 uL; CellTiter Glo (Promega).
5; Incubation; 5 min, room temperature
6; Detection; Luminescence, Viewlux PerkinElmer.
NOTES (numbers refer to Sequence numbers above)
1. Briefly, 5 ul of cell reagent was dispensed using a Multidrop Combi Dispenser. The NOMO1 and SEM cells were plated at 500 cells/well and the P12-Ichikawa line at 1000 cells/well.
2. After seeding the cells, 23 nL of MIPE 4.1 library compounds (in DMSO) were added to each plate using a Kalypsys 1536 Pintool dispenser. Bortezomib at final concentration of […] and DMSO were added to each plate as positive and negative controls respectively. For each screen, MIPE 4.1 compounds were added over an eleven-point concentration range […] in 3-fold dilutions.
3. Each plate was covered with a stainless steel gasketed lid to prevent evaporation and incubated for 48 hour at 37C, 95% relative humidity, and 5% CO2.
4-5. Three microliter CellTilter-GloTM luminescent substrate mix (Promega) reagent was added to the assay plate and incubated at room temperature for 5 min.
6. The luminescence signal was measured using a ViewLux (PerkinElmer) multiplate reader with a 2 second exposure time per plate. Data for each compound were normalized as percent viability such that measurements for DMSO and the empty well controls in each plate were defined as 100% and 0%, respectively.
Potency is the fitted concentration of half-maximal effect.

Structure (SMILES)	Potency	viability
COc1ccc(F)c(F)c1C(=O)c1cnc(NC2CCN(S(C)(=O)=O)CC2)nc1N	4.18 µM (active)	–
CC(N)C12CC3CC(CC(C3)C1)C2 (stereo not given)	10.5 µM (active)	–
OC[C@H]1O[C@@H](Oc2ccc(O)cc2)[C@H](O)[C@@H](O)[C@H]1O	–	107%
CC1CCN(c2cc(N3CCN(C)CC3)ccc2NC(=O)c2cc(C#N)c[nH]2)CC1	–	102%
Cc1coc2c1C(=O)C(=O)c1c-2ccc2c1CCCC2(C)C	–	104%
COc1ccc(C2CC(c3ccccc3)=NN2c2ccc(S(N)(=O)=O)cc2)cc1 (stereo not given)	2.64 µM (active)	–
O=C(C=Cc1ccc(/C=C/C(=O)Nc2ccc(C3=NCCN3)cc2)cc1)Nc1ccc(C2=NCCN2)cc1	–	102%
COc1ccc2c(OCc3nnc4ccc(-c5ccccc5)nn34)ccnc2c1	–	62.1%
CCCCNc1cc(C(=O)O)cc(S(N)(=O)=O)c1Oc1ccccc1	–	105%
CC(=O)SCC(Cc1ccccc1)C(=O)NCC(=O)OCc1ccccc1 (stereo not given)	5.9 µM (active)	–
CCCCN1CCC(CNC(=O)c2c3n(c4ccccc24)CCCO3)CC1	–	77.1%
NC(=O)c1cnccn1	–	105%
CCCCOc1c(C(=O)c2c(F)cc(C)cc2F)cnc2n[nH]cc12	–	71.2%
CC(C)NCC(O)COc1ccc(COCCOC(C)C)cc1 (stereo not given)	–	72%
COc1cc(Nc2ncc(F)c(Nc3ccc4c(n3)NC(=O)C(C)(C)O4)n2)cc(OC)c1OC	4.69 µM (active)	–
Cc1nc(N)ncc1-c1nc(N2CCOCC2)c2sc(C(C)(C)O)cc2n1	0.0372 µM (active)	–
O=C(NC(Cc1cc(=O)[nH]c2ccccc12)C(=O)O)c1ccc(Cl)cc1 (stereo not given)	–	90.2%
Nc1cc(C(Cl)=C(Cl)Cl)c(S(N)(=O)=O)cc1S(N)(=O)=O	1.87 µM (active)	–
O=C(O)c1cccnc1Nc1cccc(C(F)(F)F)c1	–	108%
Cc1nc(-c2ccc(OCC(C)C)c(C#N)c2)sc1C(=O)O	–	113%

Structure (SMILES)	Potency	viability
CCN(CC)CCCCNc1ncc2c(n1)N(C)C(=O)N(c1c(Cl)c(OC)cc(OC)c1Cl)C2	26.4 µM (active)	–
O=C(C[C@@H]1CC=CCCC(=O)O[C@H](c2ccccc2)CNC1=O)NCc1ccc(Cl)cc1	–	95.1%
CCNc1cc(NC2CCC(O)CC2)nc(Nc2ccc3c(ccn3Cc3ccccc3)c2)n1 (stereo not given)	–	89%
NC(=O)C1CCCc2c1[nH]c1ccc(Cl)cc21 (stereo not given)	5.9 µM (active)	–
O=C(C=Cc1c(C(=O)O)[nH]c2cc(Cl)cc(Cl)c12)Nc1ccccc1	–	89.8%
COc1ccc(COc2cc3oc(=O)c4cc(C(C)O)ccc4c3cc2OC)cc1 (stereo not given)	–	81.3%
O=C(Nc1cc(Cl)cc2c1[nH]c1cnccc12)c1cccnc1	–	95.9%
COc1ccc2cc1Oc1ccc(cc1)C[C@H]1c3cc(c(OC)cc3CCN1C)Oc1c(OC)c(OC)cc3c1[C@H](C2)N(C)CC3	–	77.4%
O=C(O)c1nc(=O)[nH]c(=O)[nH]1	–	102% [at 23.2 µM]
CN1CC[C@@H](c2c(O)cc(O)c3c(=O)cc(-c4ccccc4Cl)oc23)[C@@H](O)C1	0.264 µM (active)	–
CC(NCc1ccc2c(c1)nc(NC(=O)c1ccc(-c3cn[nH]c3)s1)n2CC(C)(C)O)C(C)(C)C (stereo not given)	1.48 µM (active)	–
CCc1ccc(C(=O)Nc2cc(CN3CCN(C)CC3)cc(C(F)(F)F)c2)cc1C#Cc1cnc2ccnn2c1	–	93.5%
C[C@@H]1[C@H](C)CC[C@]2(C(=O)O)CC[C@]3(C)C(=CC[C@@H]4[C@@]5(C)C[C@@H](O)[C@H](O)[C@@](C)(CO)[C@H]5CC[C@]43C)[C@@H]12	–	103%
Cc1ccc(C(=O)Nc2cccc(C(F)(F)F)c2)cc1Nc1nc(-c2cccnc2)nc2c1cnn2C	–	103%
O=C(O)C=Cc1ccc(Cn2ccnc2)cc1	–	98.2%
C#CCN(C)CC1=Cc2ccccc2Oc2ccccc21	–	87.2%
N[C@@H](Cc1cc(I)c(Oc2cc(I)c(O)c(I)c2)c(I)c1)C(=O)O	–	94.5%
C[C@@H](c1ncncc1F)[C@](O)(Cn1cncn1)c1ccc(F)cc1F	–	91.1%
NC(=O)c1cccnc1	–	105%
NCc1ccc(OCCCc2sc(-c3ccc4c(c3)/C(=N/Nc3nc5ccccc5s3)CCC4)nc2C(=O)O)cc1	–	19.2%
